Measurements taken from PubChem BioAssay (NCI).
Compounds without any hit were thinned out: in the full panel of roughly 83,000, 20% have a hit.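 For each line, cells grew in 96-well plates with the test compound present at a single concentration for 48 hours.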 Values without a mark were called inactive. Calls of active or inactive are those of the source. How the source made its calls: active means growth percent below 10; inactive means the rest.

Columns and labels:
Assay in all cases: NCI-60 one-dose screen, 48 h (100 = growth as untreated, 0 = no growth, -100 = all killed)
Conditions in all cases: 10 µM unless noted
[1] = tested on: HCT-15 colon
[2] = tested on: HT29 colon
[3] = tested on: SNB-75 CNS
[4] = tested on: SNB-19 CNS
[5] = tested on: U251 CNS
[6] = tested on: PC-3 prostate
[7] = tested on: SK-MEL-5 melanoma
[8] = tested on: UACC-62 melanoma
[9] = tested on: LOX IMVI melanoma
[10] = tested on: SK-MEL-28 melanoma

For `Cc1nc2sc(C(=O)Nc3cccc(Cl)c3)c(N)c2cc1C(O)c1ccccc1` (stereo not given), the growth [1] was 14.2%, the growth [2] was 14.9% and the growth [3] was 46.9%. For the same compound, the growth [4] was 33.4%, the growth [5] was 10.2% and the growth [6] was 28.1%. It also gave a growth [7] of 11%, a growth [8] of 31.5% and a growth [9] of 45.3%. It also gave a growth [10] of 56%.
For `FC(F)(F)c1[nH]ncc1-c1nc2c(N3CCCCC3)cc3[nH]ncc3c2c2c1CCCC2`, the growth [1] was 5.17% (active), the growth [2] was 1.21% (active) and the growth [3] was -73.8% (active). For the same compound, the growth [4] was 7.25% (active), the growth [5] was 3.57% (active) and the growth [6] was 0.448% (active). For the same compound, the growth [7] was -68.2% (active), the growth [8] was -49.9% (active) and the growth [9] was -68.9% (active). The growth [10] was -6.99% (active).
`COc1cc(/C=N/Nc2ccccc2F)cc(OC)c1OC` gave a growth [1] of 89.2%, a growth [2] of 93.6% and a growth [3] of 103%. The growth [4] was 98.3%, the growth [5] was 93.3% and the growth [6] was 88.7%. For the same compound, the growth [7] was 102%, the growth [8] was 65.7% and the growth [9] was 65.7%. For the same compound, the growth [10] was 110%.
For `CCOC(=O)c1c(C)c2c(n1C)CSc1cc(S(=O)(=O)c3ccccc3)c(=O)[nH]c1-2`, the growth [1] was 24.7% [100 µM], the growth [2] was 0.904% [100 µM] (active) and the growth [3] was 32.1% [100 µM]. The growth [4] was 43.3% [100 µM], the growth [5] was 35.7% [100 µM] and the growth [6] was 15.9% [100 µM]. For the same compound, the growth [7] was -6.57% [100 µM] (active), the growth [8] was 1.08% [100 µM] (active) and the growth [9] was 31.9% [100 µM]. For the same compound, the growth [10] was 41% [100 µM].
`COc1ccc(NC(=O)c2sc3nc(C)c(C(O)c4ccccc4)cc3c2N)cc1` (stereo not given) gave a growth [1] of 24.9%, a growth [2] of 13.1% and a growth [3] of 20.3%. The growth [4] was 28.6%, the growth [5] was 17.8% and the growth [6] was 23.4%. For the same compound, the growth [7] was 23.2%, the growth [8] was 26.2% and the growth [9] was 55.1%. It also gave a growth [10] of 57%.
With `C[C@@H]1CC[C@@]2(OC1)O[C@H]1C[C@H]3[C@@H]4CC=C5C[C@@H](O[C@@H]6O[C@H](CO)[C@@H](O[C@@H]7O[C@@H](CO)[C@H](O)[C@H]7O)[C@H](O)[C@H]6O[C@@H]6O[C@@H](C)[C@H](O)[C@@H](O)[C@H]6O)CC[C@]5(C)[C@H]4CC[C@]3(C)[C@H]1[C@@H]2C` the growth [1] was -84.8% (active), the growth [2] was -61.2% (active) and the growth [3] was -94.3% (active). For the same compound, the growth [4] was -81.7% (active), the growth [5] was -97.7% (active) and the growth [6] was -90.2% (active). The growth [7] was -89.7% (active), the growth [8] was -98% (active) and the growth [9] was -96.7% (active). For the same compound, the growth [10] was -96.9% (active).
`Cc1ccccc1CNc1c2ccccc2nc2ccccc12` was tested, and the growth [1] was 14.6%, the growth [2] was 8.87% (active) and the growth [3] was 45.3%. It also gave a growth [4] of 27.1%, a growth [5] of 21.3% and a growth [6] of 25.6%. For the same compound, the growth [7] was 33.9%, the growth [8] was 46.7% and the growth [9] was 9.12% (active). For the same compound, the growth [10] was 58.3%.
In the case of `CCCCn1sc(=O)n(Cc2ccc(CNC(=O)OCc3ccc4c(Br)cc(Br)c(O)c4n3)cc2)c1=O`, the growth [1] is reported as 9.07% (active), the growth [2] is reported as 96.4% and the growth [3] is reported as 14.4%. The growth [4] was 37.4%, the growth [5] was 11.2% and the growth [6] was 18.9%. For the same compound, the growth [7] was -35.2% (active), the growth [8] was 37.6% and the growth [9] was 22.9%. It also gave a growth [10] of 67.4%.
Compound `CC[C@@H](c1ccc2cc(OC)ccc2c1)C(C)(C)C(=O)F` has a growth [1] of 104%, a growth [2] of 118% and a growth [3] of 106%. The growth [4] was 91.9%, the growth [5] was 98.8% and the growth [6] was 101%. For the same compound, the growth [7] was 106%, the growth [8] was 103% and the growth [9] was 91.4%. The growth [10] was 106%.
In the case of `O=C1/C(=C/c2ccccc2)CN(C(=O)c2cccnc2)C/C1=C\c1ccccc1`, the growth [1] is reported as -5.39% (active), the growth [2] is reported as -34% (active) and the growth [3] is reported as 81.6%. The growth [4] was 6.39% (active), the growth [5] was -23.8% (active) and the growth [6] was -17.6% (active). The growth [7] was -39.1% (active), the growth [8] was -46.2% (active) and the growth [9] was -84% (active). For the same compound, the growth [10] was -9.39% (active).
Compound `Cn1ncc2ccc(-c3nc(-c4ccccc4)[nH]c3-c3n[nH]c(=O)n3C3CC3)cc21` has a growth [1] of 100%, a growth [2] of 87.1% and a growth [3] of 81.2%. For the same compound, the growth [4] was 95.9%, the growth [5] was 100% and the growth [6] was 77.9%. It also gave a growth [7] of 98.8%, a growth [8] of 100% and a growth [9] of 97.2%. The growth [10] was 102%.
`CC/C=C\C/C=C/C=C1/C(=O)C=C[C@@H]1C/C=C\CCCC(=O)OC` was tested, and the growth [1] was 4.13% (active), the growth [2] was 2.21% (active) and the growth [3] was 93.4%. For the same compound, the growth [4] was 62.3%, the growth [5] was 28.7% and the growth [6] was 30.2%. For the same compound, the growth [7] was 70.1%, the growth [8] was -6.19% (active) and the growth [9] was -70% (active). For the same compound, the growth [10] was 36.7%.
For `O=C1C(Cl)=C(NCCN2CCOCC2)C(=O)c2ncccc21`, the growth [1] was -38% (active), the growth [2] was -27.6% (active) and the growth [3] was 88.3%. For the same compound, the growth [4] was 17.3%, the growth [5] was 29.6% and the growth [6] was 38.1%. For the same compound, the growth [7] was -94.1% (active), the growth [8] was -51.2% (active) and the growth [9] was -57.3% (active). For the same compound, the growth [10] was -84.3% (active).
`COc1ccc2nc3ccccc3c(NCc3ccc(F)cc3)c2c1` was tested, and the growth [1] was 4.11% (active), the growth [2] was 0.209% (active) and the growth [3] was 23.8%. The growth [4] was 17.7%, the growth [5] was 22.1% and the growth [6] was 17.1%. For the same compound, the growth [7] was -6.56% (active), the growth [8] was 39.1% and the growth [9] was -66.7% (active). The growth [10] was 35.3%.
Work on `COc1ccc2c(c1)c(-c1cc(-c3cn(C)c4ccc(OC)cc34)on1)cn2C` yielded a growth [1] of 98.6%, a growth [2] of 97.3% and a growth [3] of 97.8%. It also gave a growth [4] of 94.5%, a growth [5] of 93.7% and a growth [6] of 87.9%. For the same compound, the growth [7] was 81.2%, the growth [8] was 90.7% and the growth [9] was 81.8%. For the same compound, the growth [10] was 94.5%.
Compound `CN1C(=O)/C(=C/c2ccc(C(=O)Nc3ncc(Cc4ccc(F)cc4)s3)cc2)SC1=S` has a growth [1] of 22.4%, a growth [2] of 29.5% and a growth [3] of 40.3%. It also gave a growth [4] of 60.5%, a growth [5] of 65.2% and a growth [6] of 52.4%. The growth [7] was 17.6%, the growth [8] was 9.34% (active) and the growth [9] was 15.4%. For the same compound, the growth [10] was 58%.
For `Cc1cc2nc(-c3c(-c4ccc(F)cc4)nc4sccn34)[nH]c2cc1C`, the growth [1] was 93%, the growth [2] was 96.3% and the growth [3] was 105%. For the same compound, the growth [4] was 96.1%, the growth [5] was 95.4% and the growth [6] was 90.5%. For the same compound, the growth [7] was 86.3%, the growth [8] was 89% and the growth [9] was 88.8%. It also gave a growth [10] of 95.2%.
Work on `C#CCOc1ccc2ncnc(Nc3cccc(NC(=O)CCl)c3)c2c1` yielded a growth [1] of 50.6%, a growth [2] of 33.5% and a growth [3] of 68.9%. For the same compound, the growth [4] was 71.8%, the growth [5] was 62.2% and the growth [6] was 70%. For the same compound, the growth [7] was 68.3%, the growth [8] was 60.6% and the growth [9] was -68.1% (active). For the same compound, the growth [10] was 90.6%.
In the case of `CC(C)(CO)N(CCO)CCO`, the growth [1] is reported as 99.7%, the growth [2] is reported as 98.6% and the growth [3] is reported as 102%. For the same compound, the growth [4] was 103%, the growth [5] was 91.4% and the growth [6] was 91.4%. For the same compound, the growth [7] was 97.1%, the growth [8] was 101% and the growth [9] was 100%. For the same compound, the growth [10] was 103%.
`CC1(C)CCC(S(=O)(=O)c2ccc3c(c2)/C(=N\O)c2cc(S(=O)(=O)N4CCN(c5ccc(F)cc5O)CC4)ccc2-3)CC1` was tested, and the growth [1] was -75.1% (active), the growth [2] was -88.7% (active) and the growth [3] was -97.6% (active). For the same compound, the growth [4] was -72.7% (active), the growth [5] was -97.7% (active) and the growth [6] was -64.2% (active). The growth [7] was -93.6% (active), the growth [8] was -69.7% (active) and the growth [9] was -82.6% (active). For the same compound, the growth [10] was -72.2% (active).
For `COc1cc(C(=O)c2c(N)ncn2-c2ccccc2)cc(OC)c1OC`, the growth [1] was 82.6%, the growth [2] was 93.7% and the growth [3] was 90.7%. The growth [4] was 89.6%, the growth [5] was 95% and the growth [6] was 78.5%. It also gave a growth [7] of 89.5%, a growth [8] of 70.3% and a growth [9] of 91.9%. The growth [10] was 91.7%.
`C=CC1(C)C(O[Si](C)(C)C(C)(C)C)CC2C3OC(=O)NC31c1cccc3c1[C@H](C(=O)N3C)C2(C)C` (stereo not given in full) was tested, and the growth [1] was 32.2%, the growth [2] was 57.2% and the growth [3] was 74.4%. For the same compound, the growth [4] was 78.7%, the growth [5] was 67% and the growth [6] was 10.6%. The growth [7] was 25.9%, the growth [8] was 29.4% and the growth [9] was 63%. For the same compound, the growth [10] was 63.7%.
In the case of `Clc1ccc(-c2nc(-c3c[nH]c4ncccc34)cs2)cc1`, the growth [1] is reported as 98.7% [100 µM], the growth [2] is reported as 80.2% [100 µM] and the growth [3] is reported as -11.3% [100 µM] (active). It also gave a growth [4] of 48.7% [100 µM], a growth [5] of 16.2% [100 µM] and a growth [6] of 43.9% [100 µM]. It also gave a growth [7] of 84.1% [100 µM], a growth [8] of 71.2% [100 µM] and a growth [9] of 62.6% [100 µM]. For the same compound, the growth [10] was 94% [100 µM].
Compound `O=C(CCCCCCCCC(=O)N/N=C\c1cc(Cl)ccc1O)N/N=C\c1cc(Cl)ccc1O` has a growth [1] of 15.6%, a growth [2] of 58.9% and a growth [3] of 55.6%. The growth [4] was 34.8%, the growth [5] was 29.5% and the growth [6] was 26.6%. The growth [7] was -37.9% (active), the growth [8] was 0.989% (active) and the growth [9] was 14.1%. For the same compound, the growth [10] was 41.7%.
For `CCOC(=O)/C=C/c1c(C)[nH]c(=O)[nH]c1=O`, the growth [1] was 21.3%, the growth [2] was 31.4% and the growth [3] was 110%. The growth [4] was 93.4%, the growth [5] was 81.2% and the growth [6] was 80.9%. The growth [7] was 90.7%, the growth [8] was 87.6% and the growth [9] was 82.6%. The growth [10] was 117%.
Compound `O=C(c1ccc(Cl)cc1Cl)N1c2ccccc2Sc2ccccc21` has a growth [1] of 29.6%, a growth [2] of 47.5% and a growth [3] of 59.6%. The growth [4] was 57.3%, the growth [5] was 33.1% and the growth [6] was 44%. The growth [7] was 34.6%, the growth [8] was 43.1% and the growth [9] was 23.9%. It also gave a growth [10] of 65.4%.
